# UBC9 SUMO inh: blocks human SUMOylation mediated by UBC9. HTRF SUMOylation assay, SAE1/SAE2 + UBC9, in vitro. 290,000 tested, 0.36% active. inhibition, % at 35 µM. P63279; in the data active means inhibition above about 50%, passing the limit was not always enough
# SIRT5 inh: sirtuin-5 (human) deacylase inhibition. Purified SirT5, succinyl-peptide AMC, trypsin-coupled fluorescence. inhibition, % at 15 µM. 330,000 tested, 1.1% active. AID 652115; in the data active means inhibition above about 15%
# Casp6 inh: inhibitors of human caspase-6. P55212. purified caspase-6, Z-VEID-R110 cleavage fluorescence. inhibition, % at 12.5 µM. 350,000 tested, 0.53% active. AID 686996;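 active means mean inhibition across replicates at least about 35%, with every replicate also reaching that limit, limit read from the data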;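 further: 0% = median of neutral control wells and 100% = no fluorescence left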
# NSD2 inh: NSD2 (human) methyltransferase inhibition; O96028; NSD2 peptide methylation, AlphaScreen, 120 min; inhibition, % at 12.5 µM; 310,000 tested, 0.54% active; AID 743445; in the data active means inhibition above about 50%
# Target sequence (O96028 whole entry, looked up): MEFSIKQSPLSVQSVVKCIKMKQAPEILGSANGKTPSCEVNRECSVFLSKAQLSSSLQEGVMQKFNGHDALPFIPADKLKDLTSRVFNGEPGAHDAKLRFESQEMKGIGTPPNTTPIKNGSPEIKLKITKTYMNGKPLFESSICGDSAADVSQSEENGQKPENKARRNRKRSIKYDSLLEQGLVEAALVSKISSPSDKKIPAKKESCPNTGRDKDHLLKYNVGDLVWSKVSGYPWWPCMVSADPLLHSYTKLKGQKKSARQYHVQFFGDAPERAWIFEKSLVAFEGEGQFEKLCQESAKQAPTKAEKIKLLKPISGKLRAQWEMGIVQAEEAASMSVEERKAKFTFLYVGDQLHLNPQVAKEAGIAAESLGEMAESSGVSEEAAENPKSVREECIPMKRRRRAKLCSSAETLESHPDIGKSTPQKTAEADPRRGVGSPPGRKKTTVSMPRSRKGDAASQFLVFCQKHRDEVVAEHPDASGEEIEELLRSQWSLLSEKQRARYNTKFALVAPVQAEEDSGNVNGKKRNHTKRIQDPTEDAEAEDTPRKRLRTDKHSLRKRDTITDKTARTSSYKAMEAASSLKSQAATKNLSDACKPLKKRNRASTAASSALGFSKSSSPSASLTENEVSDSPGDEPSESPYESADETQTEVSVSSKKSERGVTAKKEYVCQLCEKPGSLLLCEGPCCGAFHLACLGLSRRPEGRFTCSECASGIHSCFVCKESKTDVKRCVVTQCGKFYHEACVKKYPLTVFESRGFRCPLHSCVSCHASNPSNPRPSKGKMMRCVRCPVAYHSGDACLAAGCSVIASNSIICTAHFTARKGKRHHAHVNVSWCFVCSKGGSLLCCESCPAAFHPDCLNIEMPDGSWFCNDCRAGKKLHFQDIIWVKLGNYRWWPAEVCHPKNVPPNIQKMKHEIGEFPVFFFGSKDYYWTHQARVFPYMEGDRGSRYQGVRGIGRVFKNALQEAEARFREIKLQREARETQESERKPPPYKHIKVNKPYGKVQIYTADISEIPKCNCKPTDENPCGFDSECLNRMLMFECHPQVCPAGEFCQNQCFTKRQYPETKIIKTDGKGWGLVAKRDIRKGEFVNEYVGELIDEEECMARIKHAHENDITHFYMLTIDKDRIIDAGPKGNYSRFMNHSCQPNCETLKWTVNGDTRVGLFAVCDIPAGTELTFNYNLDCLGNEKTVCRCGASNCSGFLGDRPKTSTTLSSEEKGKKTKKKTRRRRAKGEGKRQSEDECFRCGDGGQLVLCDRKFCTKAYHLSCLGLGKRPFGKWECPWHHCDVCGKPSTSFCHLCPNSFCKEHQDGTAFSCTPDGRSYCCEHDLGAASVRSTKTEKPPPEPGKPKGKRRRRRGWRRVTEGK
# Starred values were filed as active, the others as inactive; x = no result shown. An excerpt weighted towards active compounds, which were near 1.6% of everything screened.
SMILES,UBC9 SUMO inh,SIRT5 inh,Casp6 inh,NSD2 inh
[N-]=[N+]=Nc1ccccc1C[C@@]1(C(=O)NCc2ccccc2)N=C(c2ccc(OCCCO)cc2)O[C@@H]1c1ccccc1N=[N+]=[N-],x,5,0,x
Cn1c(=O)n(C)c2cc(NS(=O)(=O)c3ccc(Cl)s3)ccc21,11,18*,2,-2
COc1ccc(S(=O)(=O)Nc2ccc3c(c2)C(=O)N([C@@H](C)CO)C[C@@H](C)[C@H](CN(C)C(=O)c2ccccc2)OCCCC[C@H](C)O3)cc1,x,1,-4,x
Cc1sc2ncnc(SCC(=O)Nc3ncccc3O)c2c1C,x,2,43*,8
O=S(=O)(CCc1ccncc1)c1ccc(Cl)cc1,-1,27*,-4,7
CCOc1ccc(CCNC(=O)c2cccc(S(=O)(=O)N3CCN(C(C)=O)CC3)c2)cc1OCC,x,21*,-1,0
C[C@H](CO)N1C[C@H](C)[C@@H](CN(C)Cc2ccncc2)OCCCC[C@H](C)Oc2ccc(NC(=O)Nc3ccc4c(c3)OCO4)cc2C1=O,x,16*,1,x
CC1(C)NC(=O)N(CCCCOc2ccc(Cl)cc2)C1=O,-5,x,x,-2
CN(C)CCCN(C(=O)c1ccco1)c1nc2ccc(F)cc2s1,-12,19*,2,5
COCC#Cc1cnc2c(c1)C(=O)N([C@@H](C)CO)C[C@@H](C)[C@@H](CN(C)Cc1ccc3c(c1)OCO3)O2,x,-1,-3,x
O=C1CC(N2CCC(c3nc4ccccc4[nH]3)CC2)C(=O)N1c1ccccc1F (configuration not stated),4,18*,-1,-2
Cc1ccsc1/C=N/NC(=S)NCCc1ccccc1,-1,16*,-3,3
CCC(CO)Oc1cc(NC(=O)c2ccc(N)cc2)c2ncn(C(C)C)c2c1 (configuration not stated),x,-1,38*,x
COCC(=O)N1C[C@@H](C)[C@H](OC)CN(C)C(=O)c2ccc(NC(=O)c3ccccc3)cc2OC[C@@H]1C,x,3,5,x
CC1=C/C(=N\NC(=S)NCc2ccccc2)CC1,11,18*,-3,4
COc1ccccc1-c1ccc2c(c1)O[C@H](CN(C)S(=O)(=O)c1ccccc1)[C@@H](C)CN([C@H](C)CO)S2(=O)=O,x,15,-1,x
Cc1ccc(-c2cc(-c3ccco3)c(C#N)c(=O)[nH]2)cc1,62*,-1,7,4
Cc1cccc(C(=O)Nc2cccc(NC(=O)c3ccccc3)c2)c1,0,-2,54*,0
CCNC(=O)C[C@H]1CC[C@H]2[C@@H](COC[C@@H](O)CN2C(=O)Nc2ccc3c(c2)OCO3)O1,x,11,0,x
CCOCCCNC(=O)C(c1ccc(C)cc1)N(Cc1cccs1)C(=O)c1ccccn1 (configuration not stated),0,-1,2,3
C[C@@H]1CCCCO[C@@H](CN(C)S(=O)(=O)c2ccccc2)[C@H](C)CN([C@@H](C)CO)C(=O)c2cc(NC(=O)C3CCCCC3)ccc2O1,x,1,2,x
O=c1[nH]c(CN2CCN(S(=O)(=O)/C=C/c3ccccc3)CC2)nc2ccccc12,2,16*,0,x
C[C@@H]1CN([C@@H](C)CO)C(=O)c2cc(-c3cccc(F)c3)cnc2O[C@H]1CN(C)CC1CCOCC1,x,-1,x,x
Cc1cc(O)c2c(c1)C(=O)c1cccc(O)c1C2=O,45,x,4,x
C/C(CC(=O)Nc1cc(Cl)ccc1C)=N\NC(=O)C(=O)N1CCCC1,0,28*,-1,-1
SMILES,UBC9 SUMO inh,SIRT5 inh,Casp6 inh,NSD2 inh
O=S(=O)(c1ccccc1)N1CC2(C1)[C@@H](c1ccccc1)[C@@H](CO)N2CCC(F)(F)F,x,-2,4,x
C[C@H](CO)N1C[C@H](C)[C@H](CN(C)C(=O)Nc2ccc(F)cc2)OCCCC[C@H](C)Oc2ccc(NC(=O)c3ccncc3)cc2C1=O,x,1,0,x
COc1ccc2nc(/C(C#N)=C\c3ccc(Oc4ccc([N+](=O)[O-])cn4)cc3)[nH]c2c1,20,x,x,22
COc1cc(/C=C2\SC(=O)NC2=O)ccc1Oc1ccc([N+](=O)[O-])cc1[N+](=O)[O-],46,5,39*,x
O=C1N/C(=N/N=C/c2ccccc2O)SC1Cc1ccc(F)cc1 (configuration not stated),61*,-8,0,-3
CCCCC(=O)NNC(=O)c1c(O)c2ccccc2[nH]c1=O,8,16*,0,-6
C[C@@H]1CN([C@H](C)CO)C(=O)Cc2cc(NC(=O)Nc3cccc4ccccc34)ccc2O[C@H]1CN(C)Cc1ccc2c(c1)OCO2,x,17*,4,x
C[C@@H]1CN([C@H](C)CO)S(=O)(=O)c2ccc(C#CC3CCCC3)cc2O[C@H]1CN(C)Cc1cccnc1,x,17*,-2,x
CNC[C@@H]1Oc2cc(C#CCC(C)C)ccc2S(=O)(=O)N([C@H](C)CO)C[C@H]1C,x,9,-4,x
C[C@@H]1CN([C@H](C)CO)C(=O)c2cc(/C=C/c3ccccc3)cnc2O[C@H]1CN(C)Cc1ccncc1,x,-10,2,x
Cc1c(C(=O)Nc2ccc(F)cc2)cn2c(nc3ccccc32)c1C#N,53*,-2,-1,0
C[C@@H]1CN([C@H](C)CO)C(=O)c2cc(-c3ccccc3)cnc2O[C@@H]1CN(C)C(=O)Cc1cccnc1,x,-1,-2,x
C[C@H](CO)N1C[C@H](C)[C@@H](CN(C)Cc2ccccc2)Oc2ccc(N(C)C)cc2C1=O,x,21*,2,x
O=C(C[C@H]1C[C@@H]2c3cc(NC(=O)Nc4ccccc4)ccc3O[C@@H]2[C@H](CO)O1)NC1CCCC1,x,0.5*,6,x
CC(C)(C)OC(=O)N(CCc1ccccc1)Cc1ccc(OCc2cccc(NC(=O)C3CC3)c2)cc1,x,18*,-3,x
O=C(Nc1ccc(Nc2ccncc2)cc1)c1ccc(Nc2ccnc3ccc([N+](=O)[O-])cc23)cc1,69*,-2,0,0
Cc1ccc(S(=O)(=O)N(C)C[C@H]2OCCCC[C@H](C)Oc3ccc(NS(=O)(=O)c4ccc(F)cc4)cc3C(=O)N([C@H](C)CO)C[C@@H]2C)cc1,x,20*,0,x
CCNC(=O)[C@@H]1[C@@H](CO)[C@@H]2Cn3c(ccc(/C=C/c4ccccc4)c3=O)[C@H]1N2CC,x,-94,2,x
C[C@H](CO)N1C[C@H](C)[C@H](CN(C)S(=O)(=O)c2cn(C)cn2)Oc2ccc(NS(=O)(=O)c3cccs3)cc2C1=O,x,15*,-1,x
O=C(NC[C@@H]1CC[C@@H]2[C@@H](CN2Cc2cccc(Cl)c2)O1)C1CCOCC1,x,10,1,x
O=C(C[C@@H]1C[C@H]2c3cc(NS(=O)(=O)c4ccc(F)cc4)ccc3O[C@H]2[C@@H](CO)O1)NCc1cc(F)ccc1F,x,-3,-3,x

# Compound activity from PubChem.
